High-throughput results (PubChem BioAssay)
PrP UTR inh: suppresses PrP 5' UTR mRNA reporter expression | cell-based PrP 5' UTR mRNA reporter, plate reader | inhibition, % (test concentration not listed) | 0.35% of 340,000 active; in the data active = inhibition above about 52%; note: 0 = median of the neutral control wells
PfHsp40 rescue: restores yeast growth despite PfHsp40 toxicity | S. cerevisiae expressing PfHsp40, growth rescue, ATP luminescence | growth rescue, % at 12.5 µM | 0.68% of 340,000 active; in the data active = growth rescue above about 28%, passing the limit was not always enough;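 note: yeast W303a lacking pdr1 and pdr3 grown in galactose medium; growth measured after three days at 30 °C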
BioA inh: BioA (M. tuberculosis) enzyme inhibition | purified M. tuberculosis BioA enzyme, plate reader | inhibition, % at 9.99 µM | 0.096% of 360,000 active; in the data active = inhibition above about 40%
FadD28 FP inh: blocks FadD28 binding to the bisubstrate probe; fluorescence polarization; inhibition, % at 12.5 µM; 0.22% of 360,000 active; in the data active = inhibition above about 8.5%, passing the limit was not always enough
TcdB inh: inhibitors of Clostridioides difficile toxin B glycohydrolase. P18177. TcdB glycohydrolase enzymatic assay, plate reader. inhibition, % at 9.99 µM. 0.24% of 350,000 active. AID 652162; in the data active = inhibition above about 10%
PrP UTR cherry: prion 5' UTR mRNA inhibition, cherry-pick retest; shares compounds with PrP UTR inh; 48% of 1,100 active; inhibition, % at 2.5 µM; AID 504592; cell-based prion protein 5' UTR reporter, plate reader; in the data active = inhibition above about 54%
* marks the source's active call; other numbers are inactive results; ? = inconclusive; / = not tested or not shown. A selection: hits, their analogues and other compounds. The true share with any hit is near 1.1%.

SMILES | PrP UTR inh | PfHsp40 rescue | BioA inh | FadD28 FP inh | TcdB inh | PrP UTR cherry
CCCCCCCCN1C(=O)[C@@H](CC(=O)NCc2cccc(C(F)(F)F)c2)C[C@@]2(C(=O)OC)C1=C[C@H](C1CCCC1)O[C@@H]2C | / | / | / | / | 1.6 | /
CCOc1ccc(OCc2cccc(C(=O)N3CCOCC3)c2)cc1 | 60.9* | -1.3 | -1.5 | -1.3 | / | 70.0*
CC(C)OC(=O)c1sc2nc(-c3ccccc3)ccc2c1N | 54.1* | 1.3 | 0.7 | -4.1 | 1.5 | 20.2
Cc1ccc(C23CC4CC(CC(C(N)=O)(C4)C2)C3)cc1 | -54.0 | -0.4 | -0.1 | -5.7 | 0.2 | /
Cc1ccc(-c2ccc([C@H]3[C@H]4CN(S(=O)(=O)c5ccccc5C)CCCCN4[C@H]3CO)cc2)cc1 | / | / | 0.5 | / | 0.0 | /
CCCSc1ccc2nc(-c3ccccc3)cn2c1 | 60.4* | 0.2 | / | -2.5 | / | 75.4*
O=c1c2ccccc2oc2cc(C#CC3(O)CCCCC3)ccc12 | 69.8* | ? | -1.8 | -5.2 | 0.6 | 54.7*
CCn1c(C)cc(C(=O)COC(=O)c2ccccc2[N+](=O)[O-])c1C | 94.5* | -4.5 | 1.6 | / | / | 96.9*
S=C(NCCCN1CCOCC1)Nc1ccc(Nc2ccccc2)cc1 | -12.9 | -0.5 | -0.1 | -1.1 | 5.3 | /
Cc1nc2ncccn2c1-c1csc(Nc2ccccc2)n1 | 0.7 | -0.1 | / | 0.0 | -0.8 | /
O=C(N/N=C/c1c[nH]c2ccccc12)c1[nH]c2ccc(Br)cc2c1-c1ccccc1 | 68.4* | 0.3 | -2.8 | -2.6 | -0.7 | 87.5*
Cc1cc(C)nc(NC(=O)CSc2nc3ccccc3s2)n1 | -62.5 | -0.2 | 3.1 | 0.8 | -0.1 | /
COc1ccc(CCNc2ccc(C(=O)O)cc2[N+](=O)[O-])cc1OC | 61.8* | 0.3 | 4.9 | -1.0 | -1.0 | 9.6
COC(=O)CCn1nnc(-c2ccc(C(C)C)cc2)n1 | 73.5* | 0.6 | / | -1.0 | / | 69.5*
O=C1c2ccccc2C(O)(c2ncc[nH]2)N1C1CCCCC1 (centres undefined) | 69.3* | 2.2 | -0.3 | -2.2 | / | -16.8
COc1ccc(CN=C(Nc2ccccc2)SC2CC(=O)NC2=O)cc1 (centres undefined) | -40.2 | -1.1 | / | -0.8 | -0.4 | /
CCOc1ccccc1/C=N/Nc1nc(C)cc(=O)[nH]1 | -10.5 | 0.3 | 5.8 | 1.3 | / | /
CC(=O)c1ccc(N2CCN(c3ccc(C(N)=O)cc3[N+](=O)[O-])CC2)cc1 | -23.6 | -1.5 | / | -3.7 | 1.4 | /
C[C@@H]1CN([C@H](C)CO)S(=O)(=O)c2ccc(-c3ccc(F)cc3)cc2O[C@@H]1CN(C)C(=O)C1CC1 | / | / | 2.7 | / | / | /
CCC1(c2ccccc2)NC(=S)N(c2ccc(C)cc2)N1 (centres undefined) | 76.2* | 7.8 | 0.4 | -2.0 | 5.3 | -51.6
COc1ccc(CNc2ncnc3c2[nH]c2ccccc23)cc1 | / | / | 11.4 | -3.4 | 0.9 | /
N#C[C@@H]1[C@@H](c2ccccc2-c2ccccc2)[C@H](CO)N1C(=O)Cc1ccncc1 | / | / | / | / | 0.5 | /
COc1ccc(Nc2nc(-c3c(C)nc4ncccn34)cs2)cc1 | 65.5* | 0.5 | / | 4.8 | 1.0 | 86.9*
COc1ccccc1S(=O)(=O)N[C@H]1CC[C@H](CCn2cc(C3CCCCC3)nn2)O[C@@H]1CO | / | / | -0.2 | / | -1.4 | /
C[C@H]1CN([C@@H](C)CO)C(=O)c2cc(NS(=O)(=O)c3cccs3)ccc2O[C@@H]1CN(C)C(=O)NC1CCCCC1 | / | / | 0.0 | / | 0.9 | /
COc1ccccc1CN(Cc1cc2cc(C)cc(C)c2[nH]c1=O)Cc1nnnn1CC1CCCO1 (centres undefined) | 7.4 | 1.8 | 0.5 | -3.1 | 1.2 | /
CC1(C)Cc2cccc(OCC(=O)N3CCN(c4cccc(Cl)c4)CC3)c2O1 | 6.1 | 7.4 | 1.0 | -0.6 | -1.5 | /
CN(C)C=Nc1nc2ccccc2nc1N1CCCC1 | 54.2* | 1.5 | / | 0.9 | 1.4 | -3.1
COc1ccc(S(=O)(=O)Nc2cccc3c2O[C@@H](CN(C)S(=O)(=O)c2ccc(OC)cc2)[C@H](C)CN([C@H](C)CO)C3=O)cc1 | / | / | / | / | 0.2 | /
O=C(/C=C/Nc1ccccc1Br)c1ccccn1 | 88.8* | 1.8 | / | -1.5 | / | 83.2*
